Measurements from PubChem BioAssay.
Active and inactive are the calls of the source. Unless noted, the rule behind the calls is not given here.

Assays:
[1] = compounds binding Alexa647 anti-His antibody – biochemical, small-molecule microarray, 635 nm fluorescence, artefact control for SMM control protein annotation, primary screen (AID 1128); settings: higher = more signal;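 note: score merges feature fluorescence with signal-to-noise for each printed compound spot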
[2] = tested on: Human papillomavirus type 1a E7 protein (residues 1-88); experiment: HPV1a E7 small-molecule binders, primary screen, biochemical, small-molecule microarray, residues 1-88, 635 nm (AID 1129); settings: small-molecule microarray binding, fluorescence 635 nm; higher = more signal
[3] = target: Focal adhesion kinase 1 (Homo sapiens) (UniProt Q05397); experiment: PTK2 protein binding on printed compound slides – biochemical, small-molecule microarray, 635/667 nm fluorescence, BSA, DTT, primary screen (AID 1130); settings: 635 nm fluorescence, higher = more signal;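 note: composite of spot emission at 667 nm and signal to noise over triplicate slides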
[4] = tested on: Fibrinogen (Alexa647-labelled); experiment: Alexa647-fibrinogen binding to printed small molecules – biochemical, small-molecule microarray, 635/667 nm fluorescence, artefact control for SMM control-protein annotation, profiling panel (AID 1131); settings: fibrinogen-A647 binding fluorescence, higher = more signal;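 note: z-score merges 667 nm fluorescence with per-spot signal-to-noise over triplicate slides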
[5] = target: Follistatin (Homo sapiens) (UniProt P19883); experiment: FST protein binding to printed compounds – biochemical, small-molecule microarray, 635/667 nm fluorescence, primary screen (AID 1132); settings: 635 nm fluorescence, higher = more signal
[6] = target: Fibroblast growth factor 2 (Homo sapiens) (UniProt P09038); experiment: basic fibroblast growth factor binding to printed compounds – biochemical, small-molecule microarray, 635/667 nm fluorescence, primary screen (AID 1133); settings: FGF2, fluorescence 635/667, higher = more signal
[7] = JC-1 mitochondrial potential readout, lung cancer cells – cell-based, A549, JC-1 fluorescence, basal, 24 h, 100 nL, profiling panel (AID 1138); settings: higher = more signal;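 note: A549 lung adenocarcinoma cells under basal conditions with no added stimulus; test concentration not given here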
Lefty1 = Lefty1 protein binding to printed compounds – biochemical, small-molecule microarray, 635/667 nm fluorescence, primary screen (AID 1139); settings: fluorescence 635/667, higher = more signal
[8] = tested on: wheat germ agglutinin (Triticum aestivum), Alexa647-labelled; experiment: Alexa647-WGA lectin binding to printed small molecules – biochemical, small-molecule microarray, 635/667 nm fluorescence, artefact control for SMM control-protein annotation, profiling panel (AID 1140); settings: WGA-A647 binding, 635 nm fluorescence, higher = more signal;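 note: score merges 667 nm feature emission with signal to noise over triplicate slides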
[9] = target: Luciferin 4-monooxygenase (Photinus pyralis) (UniProt P08659); experiment: inhibition of purified Photinus pyralis luciferase – biochemical, luminescence, purified enzyme, 2006 set, primary screen (AID 1141); settings: purified firefly luciferase, SteadyGlo luminescence, 30 min; higher = more signal, called active from +8 up or from −8 down;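 note: cell-free assay with purified firefly luciferase at 100 ng per well in PBS; test concentration not given here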
[10] = tested on: Wnt5a (protein binding on small-molecule microarray); experiment: small molecules binding Wnt5a protein – biophysical, small-molecule microarray, 635/667 nm fluorescence, primary screen (AID 1142); settings: 635 nm fluorescence, higher = more signal;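 note: fluorescence read at 667 nm with signal to noise per printed feature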
[11] = ATP-based viability of Huh7 replicon cells – cell-based, CellTiter-Glo luminescence, basal, 48 h, cytotoxicity control for HCV replication inhibitor project, primary screen (AID 1143); settings: higher = more signal, called active from +8 up or from −8 down;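 note: Huh7 hepatoma cells carrying a hepatitis C replication reporter with no stimulus; test concentration not given here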
[12] = Pseudomonas biofilm growth suppression – PAO1 strain, BacTiter-Glo luminescence, LB-PBS, primary screen (AID 1144); settings: P. aeruginosa PAO1 biofilm, 12 h, higher = more signal
[13] = basal CRE-LacZ reporter activity in PC12 – cell-based, unstimulated, primary screen (AID 1145); settings: no forskolin, luminescence, 4.5 h, higher = more signal, called active from +8 up or from −8 down
[14] = forskolin-driven CRE-LacZ activity in PC12 – cell-based, CRE-LacZ reporter, forskolin-stimulated, primary screen (AID 1146); settings: luminescence, 4.5 h, higher = more signal, called active from +8 up or from −8 down;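 note: PC12 cells with 6xCRE LacZ reporter stimulated by forskolin 10 µM; beta-galactosidase reporter signal reflecting CREB driven transcription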
[15] = target: Streptavidin (Streptomyces avidinii) (UniProt P22629); experiment: compounds binding control protein streptavidin – biophysical, small-molecule microarray, 635/667 nm fluorescence, artefact control for SMM compound annotation, primary screen (AID 1147); settings: higher = more signal;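 note: signal reflects streptavidin binding to arrayed compounds as a control protein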
[16] = probe aInhba binding on compound microarray – biochemical, small-molecule microarray, 635/667 nm fluorescence, primary screen (AID 1148); settings: higher = more signal;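 note: score merges 667nm spot fluorescence with signal-to-noise for antibody binding to printed compounds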
Torsin-1A (Homo sapiens) [17] = target: Torsin-1A (Homo sapiens) (UniProt O14656); experiment: TOR1A wild-type binding on microarray – cell lysate, small-molecule microarray, lysate, 635/667 nm, primary screen (AID 1149); settings: COS7 hTOR1A-WT lysate, 635 nm fluorescence, higher = more signal
Torsin-1A (Homo sapiens) [18] = target: Torsin-1A (Homo sapiens) (UniProt O14656); experiment: torsin A mutant lysate binding on microarrays – cell lysate, small-molecule microarray, COS7 lysate, 635/667 nm fluorescence, primary screen (AID 1150); settings: COS7 hTOR1A mutant lysate, 635 nm fluorescence, higher = more signal;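 note: score pools 667 nm emission and signal to noise measuring lysate protein binding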
[19] = tested on: Sonic hedgehog protein (Shh); experiment: Sonic hedgehog microarray binding compounds – biochemical, small-molecule microarray, 635/667 nm fluorescence, primary screen (AID 1151); settings: 635 nm fluorescence, higher = more signal;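 note: Shh protein binding to compounds spotted on small-molecule microarray slides; score combines spot fluorescence intensity with signal-to-noise across triplicate slides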

Sequence of Torsin-1A (Homo sapiens) (O14656 whole entry, looked up): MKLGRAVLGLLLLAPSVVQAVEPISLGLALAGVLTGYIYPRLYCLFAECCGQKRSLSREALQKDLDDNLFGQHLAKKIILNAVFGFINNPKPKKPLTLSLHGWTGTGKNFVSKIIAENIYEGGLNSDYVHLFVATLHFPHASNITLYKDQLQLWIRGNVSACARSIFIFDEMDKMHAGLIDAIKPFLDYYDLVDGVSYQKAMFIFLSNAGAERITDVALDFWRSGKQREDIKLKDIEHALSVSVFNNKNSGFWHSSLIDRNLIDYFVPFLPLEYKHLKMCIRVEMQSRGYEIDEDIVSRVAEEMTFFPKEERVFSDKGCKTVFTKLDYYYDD
Sequence of Follistatin (Homo sapiens) (P19883 whole entry, looked up): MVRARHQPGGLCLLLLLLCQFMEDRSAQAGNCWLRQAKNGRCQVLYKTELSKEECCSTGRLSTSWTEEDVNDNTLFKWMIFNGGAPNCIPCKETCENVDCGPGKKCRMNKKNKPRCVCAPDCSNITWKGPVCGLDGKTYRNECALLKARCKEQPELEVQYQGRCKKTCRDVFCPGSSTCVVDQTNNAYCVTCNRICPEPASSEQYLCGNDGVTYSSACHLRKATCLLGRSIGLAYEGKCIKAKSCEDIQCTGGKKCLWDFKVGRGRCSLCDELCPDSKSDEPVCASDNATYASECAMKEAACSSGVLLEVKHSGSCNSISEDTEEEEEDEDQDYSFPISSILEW
Sequence of Luciferin 4-monooxygenase (Photinus pyralis) (P08659 whole entry, looked up): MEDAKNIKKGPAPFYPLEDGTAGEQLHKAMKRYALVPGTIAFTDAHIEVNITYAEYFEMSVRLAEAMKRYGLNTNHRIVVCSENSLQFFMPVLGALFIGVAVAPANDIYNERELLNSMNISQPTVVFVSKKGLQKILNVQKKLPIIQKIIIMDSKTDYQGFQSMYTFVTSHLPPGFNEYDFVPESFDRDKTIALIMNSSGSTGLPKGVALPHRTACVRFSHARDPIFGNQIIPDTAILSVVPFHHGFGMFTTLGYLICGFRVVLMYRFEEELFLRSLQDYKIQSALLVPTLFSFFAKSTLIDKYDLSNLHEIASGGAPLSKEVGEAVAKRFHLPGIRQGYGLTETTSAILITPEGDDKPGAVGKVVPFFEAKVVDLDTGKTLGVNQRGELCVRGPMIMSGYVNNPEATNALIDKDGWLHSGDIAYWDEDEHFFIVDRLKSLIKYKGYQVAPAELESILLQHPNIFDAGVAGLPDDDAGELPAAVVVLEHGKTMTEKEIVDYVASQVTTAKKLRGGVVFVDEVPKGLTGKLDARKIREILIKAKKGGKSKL
Sequence of Fibroblast growth factor 2 (Homo sapiens) (P09038 whole entry, looked up): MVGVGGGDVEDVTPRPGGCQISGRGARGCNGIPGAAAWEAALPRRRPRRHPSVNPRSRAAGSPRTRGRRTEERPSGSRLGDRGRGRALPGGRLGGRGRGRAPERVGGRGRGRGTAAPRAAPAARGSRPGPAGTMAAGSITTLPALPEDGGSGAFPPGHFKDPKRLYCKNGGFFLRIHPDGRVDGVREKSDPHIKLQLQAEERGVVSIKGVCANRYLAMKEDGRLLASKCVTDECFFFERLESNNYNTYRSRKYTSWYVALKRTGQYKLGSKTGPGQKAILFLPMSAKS
Sequence of Focal adhesion kinase 1 (Homo sapiens) (Q05397 whole entry, looked up): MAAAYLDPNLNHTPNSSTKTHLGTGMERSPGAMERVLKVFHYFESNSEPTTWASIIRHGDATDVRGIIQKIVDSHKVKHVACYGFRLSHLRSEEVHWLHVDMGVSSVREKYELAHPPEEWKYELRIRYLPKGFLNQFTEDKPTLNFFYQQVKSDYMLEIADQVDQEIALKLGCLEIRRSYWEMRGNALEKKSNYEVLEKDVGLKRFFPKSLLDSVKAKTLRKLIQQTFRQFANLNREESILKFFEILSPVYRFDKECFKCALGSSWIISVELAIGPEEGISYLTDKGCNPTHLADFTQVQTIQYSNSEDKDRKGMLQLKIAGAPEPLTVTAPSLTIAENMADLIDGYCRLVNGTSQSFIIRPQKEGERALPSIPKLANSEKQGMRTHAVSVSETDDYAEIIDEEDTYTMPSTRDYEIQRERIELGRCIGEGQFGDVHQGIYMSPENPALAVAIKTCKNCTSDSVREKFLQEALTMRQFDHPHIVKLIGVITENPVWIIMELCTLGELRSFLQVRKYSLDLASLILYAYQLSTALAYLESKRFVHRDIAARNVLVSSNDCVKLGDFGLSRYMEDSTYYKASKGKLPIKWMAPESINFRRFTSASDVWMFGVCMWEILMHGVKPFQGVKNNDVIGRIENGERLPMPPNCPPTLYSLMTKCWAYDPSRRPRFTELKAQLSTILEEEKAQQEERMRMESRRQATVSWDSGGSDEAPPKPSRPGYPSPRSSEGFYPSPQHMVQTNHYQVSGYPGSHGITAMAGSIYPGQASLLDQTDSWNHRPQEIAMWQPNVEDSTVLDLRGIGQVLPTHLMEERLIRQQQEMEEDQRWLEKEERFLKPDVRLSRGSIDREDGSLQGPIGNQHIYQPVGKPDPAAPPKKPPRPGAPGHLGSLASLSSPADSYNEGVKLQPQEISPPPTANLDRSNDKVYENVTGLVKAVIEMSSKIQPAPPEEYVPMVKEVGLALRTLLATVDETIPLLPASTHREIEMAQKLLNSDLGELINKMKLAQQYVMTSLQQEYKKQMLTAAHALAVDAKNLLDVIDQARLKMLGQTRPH
Sequence of Streptavidin (Streptomyces avidinii) (P22629 whole entry, looked up): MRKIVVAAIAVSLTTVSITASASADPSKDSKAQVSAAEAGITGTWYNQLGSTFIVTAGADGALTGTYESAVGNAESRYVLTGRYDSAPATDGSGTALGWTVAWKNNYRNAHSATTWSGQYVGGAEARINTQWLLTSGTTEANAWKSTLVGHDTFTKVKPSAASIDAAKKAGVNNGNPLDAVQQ

SMILES	composite z-score [1]	composite z-score [2]	composite z-score [3]	composite z-score [4]	composite z-score [5]	composite z-score [6]	z-score [7]	composite z-score (Lefty1)	composite z-score [8]	z-score [9]	composite z-score [10]	z-score [11]	z-score [12]	z-score [13]	z-score [14]	composite z-score [15]	composite z-score [16]	composite z-score (Torsin-1A (Homo sapiens) [17])	composite z-score (Torsin-1A (Homo sapiens) [18])	composite z-score [19]
CO[C@H]1COC(=O)[C@H](C)NC(=O)[C@@H](C)COC(=O)CC=C[C@@H]1C	-0.133	-0.0179	-0.274	-0.177	0.598	1.34	-0.855	0.572	-0.114	0.514 (inactive)	-0.185	-0.068 (inactive)	-0.865 (inactive)	0.341 (inactive)	-0.178 (inactive)	-0.356	-0.016	1.24	0.296	1.47
COC(=O)[C@@]1(Cc2ccccc2)[C@H]2c3cc(C(=O)N4CCCC4)n(Cc4ccccn4)c3C[C@H]2CN1C(=O)c1ccccc1	1.81	1.26	0.846	0.412	1.24	0.354	0.449	0.19	0.236	1.93 (inactive)	1.25	-1.5 (inactive)	-1.42 (inactive)	0.201 (inactive)	1.06 (inactive)	1.02	0.74	0.671	1.91	-0.369
C[C@@H]1CCC2C(=O)N(Cc3ccccc3)C[C@@H](O)CN2[C@H]1c1ccc(Br)cc1 (stereo not given in full)	0.737	0.0101	-0.24	0.909	0.49	0.425	1.89	0.399	0.623	-1.86 (inactive)	-0.412	-2.02 (inactive)	-1.54 (inactive)	2.28 (inactive)	-0.284 (inactive)	0.398	-0.0719	0.866	1.42	0.228
COc1ccc(-c2nc3c(c4c2C[C@H](C)OC4)CN(CCC(C)C)CC3)cc1	0.998	1.14	0.233	0.809	0.653	0.491	2.72	0.67	0.642	-0.793 (inactive)	-0.0798	-0.333 (inactive)	-1.22 (inactive)	7.06 (inactive)	-1.11 (inactive)	0.141	-0.0791	-0.253	0.0824	1.32
O=C1[C@H]2[C@H]3[C@H](O)[C@H](O)CC(=NOC[C@@H](O)COCc4ccco4)[C@H]3CC[C@H]2C(=O)N1c1cccc(Oc2ccccc2)c1	-0.304	-0.438	-0.112	-1.32	-0.924	-0.701	0.89	-0.021	0.503	0.481 (inactive)	-0.31	-0.6 (inactive)	-0.0166 (inactive)	-0.21 (inactive)	0.452 (inactive)	-0.393	-0.285	0.626	0.948	-0.621
COc1ccc([Si](C)(C)[C@H]2[C@H](CC(=O)N3CCC[C@H]3CO)O[C@@]3(C(=O)N(Cc4cccc(N5C(=O)COc6ccccc65)c4)c4ccccc43)[C@@H]2C)cc1	0.514	0.885	0.392	-0.07	0.727	1.68	4.31	0.994	-0.32	-2.36 (inactive)	0.156	-2.16 (inactive)	-0.201 (inactive)	7.18 (inactive)	-1.22 (inactive)	0.0527	-0.157	0.419	0.889	1.92
COc1ccc([Si](C)(C)[C@@H]2[C@@H](CCO)O[C@]3(C(=O)N(Cc4ccc(NC(C)=O)cc4)c4ccccc43)[C@H]2C)cc1	1.92	1.22	0.11	0.963	1.07	0.228	-0.898	0.727	0.771	0.377 (inactive)	0.913	-8.01 (active)	0.525 (inactive)	3.57 (inactive)	-2.33 (inactive)	0.627	0.16	0.412	1.21	1.35
CC(CCC(=O)OC[C@H]1O[C@H](C#Cc2ccccc2)C=C[C@@H]1Oc1ccc(C)cc1)=NO[C@@H](C)c1cn([C@H](CO)Cc2ccccc2)nn1	1.35	0.0769	0.0915	0.716	0.335	0.61	-0.97	0.393	0.587	0.991 (inactive)	0.204	-2.82 (inactive)	-1.07 (inactive)	1.07 (inactive)	0.0061 (inactive)	0.258	-0.003	-0.323	-0.146	0.316
COC(=O)c1c(CC[C@@H](CO)NC(=O)N[C@H](Cc2ccccc2)Cn2cc(-c3ccccc3N)nn2)oc(C(C)=O)c1C(=O)OC	1.35	1.17	-0.422	0.323	0.629	0.237	0.34	0.348	1.14	-0.197 (inactive)	-0.0029	-0.145 (inactive)	0.41 (inactive)	3.84 (inactive)	-0.687 (inactive)	2.14	0.449	0.481	0.794	0.352
COc1ccc([Si](C)(C)[C@@H]2[C@@H](CC(=O)N3CCC[C@H]3CO)O[C@]3(C(=O)N(Cc4cccc(N5CCC5=O)c4)c4ccccc43)[C@H]2C)cc1	0.97	1.18	0.418	0.809	0.907	0.402	1.04	0.917	0.81	-1.69 (inactive)	-0.071	-3.38 (inactive)	-1.54 (inactive)	0.772 (inactive)	-0.662 (inactive)	1.56	0.3	0.511	0.413	2
